Compound activity (PubChem BioAssay)
Sfp PPTase inh: Sfp phosphopantetheinyl transferase inhibition; Q9F4F7; Biochemical Sfp PPTase activity, qHTS; Potency, µM, without a hit: largest response in the series, negative = inhibition, most hits filed as inhibitors; actives 3.5% (n = 310,000);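 note: the enzyme is Sfp with the accession as filed and its product quenches rhodamine fluorescence; 0% = enzyme reaction without inhibitor and -100% = no enzyme wells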
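With Hepes-Na pH 7.6 buffer containing 10 mM MgCl2, Sfp (15 nM) modified BHQ-2-YbbR (12.5 uM) using rhodamine-CoA (5 uM). Two reads 30 minutes apart at 525/598 nm yielded each well's rate.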
HP1b chromo inh: HP1-beta chromodomain-methylated histone interaction inhibition. AlphaScreen HP1-beta / biotin-H3K9me3 peptide binding. Potency, µM (titrated, usually from 114 µM), inactives show at the highest dose activity change, negative = inhibition, usual class: inhibitors. actives 0.56% (n = 390,000); note: nearly all actives have a fitted effect of over 70% in size
Target sequence (P83916 whole entry, looked up): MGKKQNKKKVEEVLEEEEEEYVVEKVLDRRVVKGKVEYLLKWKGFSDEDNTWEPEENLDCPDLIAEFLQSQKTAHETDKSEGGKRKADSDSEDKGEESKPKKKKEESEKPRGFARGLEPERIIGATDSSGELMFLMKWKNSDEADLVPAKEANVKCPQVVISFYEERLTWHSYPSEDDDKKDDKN
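HP1-beta protein (50 nM final) preincubated 30 min at room temperature with biotinylated H3(1-18)K9me3 peptide (50 nM) in PBS pH 7.4, 0.01% Tween-20, then compound added for 30 min. AlphaScreen streptavidin donor/nickel chelate acceptor beads (10 ug/mL final), 30 min dark, luminescence read.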
BAZ2B block: blocks human BAZ2B. AlphaScreen BAZ2B-H3K14Ac peptide displacement. Potency, µM (doses to about 114 µM), without a hit: at the top dose activity change, negative = inhibition, hits mostly inhibitors. actives 4.4% (n = 360,000). AID 504333; note: % is set by controls: 0 for no effect and ±100 for the full control effect; nearly all actives have a fitted effect of over 60% in size
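Multi-concentration screen (max 110 uM) measuring displacement of acetylated histone H3 peptide from BAZ2B by AlphaScreen, using 50 nM protein, 50 nM peptide and 10 ug/mL streptavidin donor plus Ni-chelate acceptor beads.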
JMJD2A Tudor: JMJD2A Tudor domain (human) inhibition | O75164 | AlphaScreen JMJD2A-Tudor / H3K4me3 peptide binding | Potency, µM (highest dose often 114 µM), for inactives: at the top dose activity change, negative = inhibition, hits mostly inhibitors | actives 4.4% (n = 390,000) | AID 504339; note: % is set by controls: 0 for no effect and ±100 for the full control effect; nearly all actives have a fitted effect of over 50% in size
G9a inh: inhibitors of human histone lysine methyltransferase G9a. Potency, µM (series often up to 102 µM), for the others: top-dose activity, negative = inhibition, actives largely listed as inhibitors. G9a H3K9 monomethylation, AlphaScreen, 2 h. Q96KQ7. actives 8.8% (n = 350,000). AID 504332; note: % is set by controls: 0 for no effect and ±100 for the full control effect; nearly all actives have a fitted effect of over 75% in size
Target sequence (Q96KQ7 913-1193 limits assumed): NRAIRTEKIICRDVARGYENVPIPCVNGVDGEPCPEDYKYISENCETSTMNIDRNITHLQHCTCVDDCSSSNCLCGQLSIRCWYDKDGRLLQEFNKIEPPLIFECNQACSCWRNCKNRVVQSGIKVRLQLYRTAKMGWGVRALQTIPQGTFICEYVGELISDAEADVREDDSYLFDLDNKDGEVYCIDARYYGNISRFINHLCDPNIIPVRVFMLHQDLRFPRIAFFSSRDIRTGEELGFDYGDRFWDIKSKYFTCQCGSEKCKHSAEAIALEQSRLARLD
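AlphaScreen read-out: biotin-H3K9 peptide (500 nM) methylation by 20 nM enzyme with 20 uM SAM, 2 h at room temperature after 15 min compound preincubation; anti-monomethyl H3K9 antibody plus donor/acceptor beads, 10 min dark.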
* marks the source's active call; other numbers are inactive results; ? = inconclusive; · = no result shown; [ ] = remark or other dose. Only some compounds are listed: those with a hit (about 12% of all), similar ones and a draw of the others. Calls come from the whole dose curve; as a rule, active = well fitted curve in the direction sought with a large enough effect; inconclusive = small, poorly fitted or top-dose-only effect, or another doubt; inactive = no such curve, though single readings can be large; an effect the other way counts as inactive or inconclusive. Potency is the fitted concentration of half-maximal effect.

SMILES | Sfp PPTase inh | HP1b chromo inh | BAZ2B block | JMJD2A Tudor | G9a inh
CC(C)c1ccc(NC(=O)CSC2=Nc3ccccc3C3=NC(CC(=O)NCc4ccco4)C(=O)N23)cc1 (centres undefined) | · | -5% | ? | ? | 2%[59 µM]
Cc1ccc([N+](=O)[O-])cc1S(=O)(=O)N1CCC(C)CC1 | -1% | ? | -31% | -14%[11.4 µM] | 56µM*
Cc1cc(C)cc(C(=O)N2CCCCC2)c1 | · | 17%[57 µM] | · | 3% | ·
O=c1nc2c(O)cccn2c2c1c(=O)[nH]c1ccccc12 | -14% | -13% | ? | 22µM* | 45µM*
CCc1sc(/C=C(/C#N)C(N)=S)cc1[N+](=O)[O-] | 2.8µM* | ? | ? | ? | 13µM*
COc1ccc(C(=O)Nc2ccc(OCC(=O)N3CCOCC3)cc2)c(OC)c1OC | 21% | 5% | -13% | -14% | ?
COC(=O)c1ccc(NC(=S)NC(=O)c2cccnc2)cc1 | 89µM* | 19% | -13% | -3% | ·
COc1ccc(-c2c(O)c3c(OC)c4c(cc3oc2=O)OC(C)(C)C=C4)cc1 | -5% | · | · | · | ·
Cc1csc(NC(=O)c2ccc(C)c([N+](=O)[O-])c2)n1 | ? | 1% | ? | -33% | 10µM*
CCn1c(SCC(=O)N2c3ccccc3Sc3ccccc32)nnc1-c1ccco1 | ? | -7% | ? | ? | 6.3µM*
O=c1[nH]c(=O)n(-c2cc(Br)c(O)c(Br)c2)cc1Br | 19% | 27% | 4% | -9% | 2%[0.501 µM]
NC(=O)c1cc[n+](Cc2ccccc2Cl)cc1 | 9% | 28% | 2% | -19% | 9%[0.501 µM]
COc1cccc(-c2sc3ccccc3c2-c2ccc(OCCN3CCCC3)cc2)c1 | · | ? | · | 45µM* | ·
COc1ccccc1CN1C(=O)CNC1=S | 7% | 15%[57 µM] | -4% | -12% | -1%
N#Cc1ccc(-n2nccc2-c2cnc3n(c2=O)CCS3)cc1 | 22% | -11% | 8% | 50µM* | -7%[12.7 µM]
O=c1c2oc3ccccc3c2[nH]c(=S)n1-c1ccccc1 | 50µM* | -27% | 2% | ? | 8.9µM*
O=[N+]([O-])c1ccc2nc(SCc3cn4cccnc4n3)[nH]c2c1 | -21% | 49% | -1% | 9% | ?
Nc1nc(-c2ccc(-c3ccccc3)cc2)cs1 | -40% | -8% | -32% | -23% | 45µM*
O=C1c2ccccc2-c2c1cccc2C(=O)N1CCN(C(=O)c2ccco2)CC1 | ? | 19% | -6% | -12% | ?
Cc1cccc(C)c1Nc1nnc(SCc2nc3ccccc3s2)s1 | ? | 20% | -1% | -29% | 8.9µM*
CC(C)[C@@H](CC(=O)N[C@@H]1CCCC[C@H]1C(=O)N[C@H](CC(=O)N[C@@H](CCC(=O)O)CC(=O)O)Cc1ccccc1)NC(=O)C[C@H](CO)NC(=O)[C@@H]1CNCC[C@H]1N | 3% | · | · | · | ·
CCOC(=O)C1=C(C)N(c2ccccc2)C(=O)/C1=C\c1ccc(O)c(OC)c1 | 6.3µM* | ? | ? | 5µM* | 3.2µM*
COc1ccccc1-c1ccc2ncnc(NC3CC3)c2c1 | 18% | · | · | · | -2%[0.501 µM]
CC(=O)c1ccc(NC(=O)Cn2cc3c(n2)CCCC3)cc1 | · | 18% | 1% | -13% | 4%[59 µM]
COc1ccc(S(=O)(=O)N2CCN(CC(=O)Nc3c(C)n[nH]c3C)CC2)cc1OC | · | ? | · | 0.89µM* | ·
SMILES | Sfp PPTase inh | HP1b chromo inh | BAZ2B block | JMJD2A Tudor | G9a inh
C/C(=N\Nc1ccc(C(=O)c2c(C)cc3ccccn23)cc1[N+](=O)[O-])c1ccc(O)cc1 | 20µM* | ? | ? | ? | ?
CN(C)S(=O)(=O)c1ccc(C(=O)Nc2nnc(-c3cccs3)o2)cc1 | 10% | 66% | ? | 79µM* | 11%
O=c1cc(S(=O)(=O)Cc2ccccc2)[nH]c(=O)[nH]1 | · | 29% | · | -17% | ·
CC[n+]1c(C)cc2c(sc3ccccc32)c1C | 11% | 44% | -19% | ? | 22µM*
CC(C)[C@H]1COCCS(=O)(=O)N1Cc1ccccc1-c1ccc(F)cc1 | · | 56% | · | -11% | ·
O=C(COC(=O)c1cc(S(=O)(=O)N2CCOCC2)ccc1Cl)NCc1ccco1 | · | 33% | -1% | -10% | 7%[0.501 µM]
Cn1c(COc2ccccc2)nnc1SCCSc1nnc(COc2ccccc2)n1C | 18% | 23% | -2% | -6% | 16%[12.7 µM]
Cc1cc(C)c2c(=O)cc(C(=O)NCCc3ccc(S(N)(=O)=O)cc3)oc2c1 | · | 44% | -14% | 2% | 4%[59 µM]
C#CCCCO/N=C1/C[C@@H](O)[C@@H](O)[C@@H]2[C@@H]3C(=O)N([C@@H](C)c4ccccc4)C(=O)[C@H]3CC[C@H]12 | 13% | · | · | · | ·
Cc1cccc(C(=O)N2CCC(=O)N(C(COCc3cccc(Cl)c3)Cc3ccccc3)CC2)c1 (centres undefined) | 1% | 57% | -8% | -17% | 79µM*
O=C(NCc1cc(Br)cc(Br)c1OC(=O)c1ccccc1[N+](=O)[O-])c1ccccc1 | 17% | -3% | -24% | -31% | 40µM*
Cc1ccccc1Nc1scc(-c2ccc(Cl)cc2)[n+]1-c1ccccc1C | 10% | ? | 7.9µM* | ? | 20µM*
O=C(CN1CCCN(S(=O)(=O)c2ccc(F)cc2)CC1)Nc1c(Cl)cccc1Cl | -5% | 5% | -1% | -6% | -12%
CCOc1ccc2nc(N(CCN(C)C)C(=O)/C=C/c3cccs3)sc2c1 | -3% | 31% | -29% | 6% | ?
COc1ccc(-c2csc(Nc3ccc(S(=O)(=O)Nc4cc(OC)nc(OC)n4)cc3)n2)cc1 | ? | ? | 45µM* | ? | -12%[59 µM]
NC(N)=NCCC[C@@H](N)C(=O)NCC(=O)N[C@@H](CC(=O)O)C(=O)N[C@@H](Cc1c[nH]c2ccccc12)C(=O)O | 9% | · | · | · | ·
COc1ccc(-c2nc3n(n2)C(c2ccccc2F)C(C(=O)Nc2cccnc2)=C(C)N3)cc1OC (centres undefined) | · | 32% | -15% | -10% | 7%[59 µM]
NNc1nc2c(F)cccc2s1 | ? | ? | 50µM* | 89µM* | ?
O=C(O)c1ccccc1NCc1ccncc1 | 2% | 31% | -39% | -5% | 40µM*
Cc1onc(-c2ccccc2)c1C(=O)NNC(=S)NC(=O)c1ccc2c(c1)OCO2 | 19% | -16% | -17% | -36% | 50µM*
COc1cc2c(cc1OC)CN(C(=O)CCc1c[nH]c3ccccc13)[C@H](C(=O)O)C2 | 11% | 34% | -18% | -3% | 71µM*
O=C1CCN(Cc2ccccc2)C=C1c1cccc(O)c1 | · | 32% | · | -10% | ·
